SARS PLP yeast – blocks SARS-CoV papain-like protease in a yeast assay; S. cerevisiae expressing SARS-CoV PLpro, growth rescue; Potency, µM (titrated, usually from 32.9 µM), inactives show at the highest dose activity, positive = growth rescue, usual class: activators; 330,000 tested, 0.19% active; AID 485353; also: 0% is about no effect; nearly all actives have a fitted effect of over 55% in size
AMA1 RON2 block – disrupts binding of P. falciparum AMA1 to RON2 | AlphaScreen AMA1-biotinylated RON2 peptide binding | Potency, µM (doses to about 58.2 µM), inactives show at the top dose activity change, negative = inhibition, most hits filed as inhibitors | 360,000 tested, 0.2% active | AID 720542; active = well fitted inhibition curve with a large enough effect; inconclusive = small, poorly fitted or top-dose-only effect; inactive = no such curve, though single readings can be large or run the other way;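 also: 0% = vehicle wells and -100% = peptide control; nearly all actives have a fitted effect of over 45% in size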
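AMA1 (3D7) with his tag at 25 nM final met compounds first, then biotinylated RON2 peptide at 25 nM; detection used donor plus acceptor beads, 10 µg/mL apiece, read by AlphaScreen after 30 min at room temperature.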
NS1 function inh – influenza NS1 inhibition; Potency, µM (doses to about 46.1 µM), for the others: at the highest dose activity, positive = more growth; AID 2326; 270,000 tested, 0.4% active; also: actives are rising curves; nearly all actives have a fitted effect of over 50% in size
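Growth recovery, yeast-based: influenza A NS1 expressed in S. cerevisiae causes slow growth, and suppressors are detected by OD600. The parent strain without NS1 is used as positive control.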
Starred values were filed as active, the others as inactive; [ ] = dose if it differs, or a comment. An excerpt weighted towards active compounds, which were near 0.65% of everything screened. Unless noted, calls follow the shape of the full dose curve. Potency is read from the fitted curve at half-maximal effect.

CCCCCCn1nc(C(=O)N(CCCC)c2c(N)n(CCC)c(=O)[nH]c2=O)c2ccccc2c1=O was read as SARS PLP yeast -1% and AMA1 RON2 block 39%.
`CCCCn1c(N)c(N(Cc2ccccc2OC)C(=O)CSCC(=O)Nc2cccc(C)c2)c(=O)[nH]c1=O` gave SARS PLP yeast -6%, AMA1 RON2 block 9% and NS1 function inh 7%.
For CN1CCN(NC(=O)c2c(-c3ccccc3)sc3ccccc23)CC1 the results were SARS PLP yeast -4% and AMA1 RON2 block 2%.
`CN(c1cc2c(c3c1ccn3C)C1CCC2C1)C1CCCCC1` (configuration not stated) gave AMA1 RON2 block 16µM*.
Screening CC1=CC(C)(C)Nc2ccc(Cc3ccc4c(c3)C(C)=CC(C)(C)N4)cc21 returned SARS PLP yeast -3%, AMA1 RON2 block 16µM* and NS1 function inh inconclusive.
`COc1ccc(C(=O)Nc2ccc(C(=O)N3CCC(C)CC3)cc2)cc1OC` gave SARS PLP yeast -2%, AMA1 RON2 block 5% and NS1 function inh -4%.
`CC(C)c1ccccc1NC(=O)CC1(CC(=O)O)CCCC1` gave SARS PLP yeast 1%, AMA1 RON2 block -18% and NS1 function inh 1%.
`Cn1c(=O)cc(OCCCC(=O)NCCN2CCN(c3ccccc3F)CC2)c2ccccc21` gave SARS PLP yeast -4%, AMA1 RON2 block -6% and NS1 function inh -3%.
For Cc1ccc2oc(C(=O)N(Cc3ccc(N(C)C)cc3)C3CCS(=O)(=O)C3)c(C)c2c1 (configuration not stated) the results were SARS PLP yeast -10%, AMA1 RON2 block 28µM* and NS1 function inh -15%.
For Cc1cccc(N2C(=O)NC(=O)/C(=C\c3cnc(-c4ccccc4)nc3)C2=O)c1 the results were SARS PLP yeast -12%, AMA1 RON2 block 14% and NS1 function inh 15%.
For O=[N+]([O-])c1cc(Cl)ccc1NCCc1ccccn1 the results were SARS PLP yeast -35%, AMA1 RON2 block 22µM* and NS1 function inh -42%.
CC(=O)/C(=N/Nc1ccc([N+](=O)[O-])cc1)N1CCCc2ccccc21 was read as SARS PLP yeast 3%, AMA1 RON2 block 2% and NS1 function inh -31%.
COc1ccc(-c2cnc(SCC(=O)Nc3ccc4c(c3)OCO4)n2Cc2ccco2)cc1 was read as SARS PLP yeast 2%, AMA1 RON2 block 14µM* and NS1 function inh -56%.
Screening O=C(NCc1ccc(C(F)(F)F)cc1)c1cccc2c(-c3ccc(F)c(F)c3)coc12 returned AMA1 RON2 block 13%.
CCOc1ccc2oc(C(=O)OCC(=O)N3CC(C)OC(C)C3)c(C)c2c1 (configuration not stated) was read as SARS PLP yeast 1% and AMA1 RON2 block -2%.
For COc1ccc(Cl)cc1NC(=O)C/C(C)=N/NC(=O)COc1ccc(C)cc1 the results were SARS PLP yeast -2%, AMA1 RON2 block 50% and NS1 function inh -2%.
For COc1ccc(N=c2cc(-c3ccc(OC)cc3)oc3ccccc23)cc1 the results were SARS PLP yeast -40%, AMA1 RON2 block 13µM* and NS1 function inh -49%.
`NS(=O)(=O)c1ccc(S(=O)(=O)N(CCc2ccccc2)Cc2ccccn2)cc1` gave SARS PLP yeast 3.5µM*, AMA1 RON2 block 2% and NS1 function inh 5%.
`Cc1ccc(N2CCN(c3ncccc3[N+](=O)[O-])CC2)c(C)c1` gave SARS PLP yeast -6%, AMA1 RON2 block 13µM* and NS1 function inh -5%.
`CN(C)c1ccc(N=Nc2ccccc2C(=O)OCC(=O)Nc2ccccc2C(F)(F)F)cc1` gave SARS PLP yeast -6%, AMA1 RON2 block 14µM* and NS1 function inh inconclusive.
Screening CC(=O)c1c(O)c2ccccc2n(C)c1=O returned SARS PLP yeast -2%, AMA1 RON2 block 1% and NS1 function inh -59%.
`COc1ccc(C(CCNCc2ccc(N(C)C)cc2)c2ccccc2OC)cc1` (configuration not stated) gave SARS PLP yeast -2%, AMA1 RON2 block 13µM* and NS1 function inh -1%.
Screening COc1ccc(-n2cnnc2SCC(=O)Nc2cc(S(=O)(=O)N3CCCCC3)ccc2C)cc1 returned SARS PLP yeast -2%, AMA1 RON2 block -2% and NS1 function inh 8%.
Screening CC1(C)CC2CC(C)(CN2S(=O)(=O)c2ccc(C(=O)Nc3cc(S(=O)(=O)N4CCOCC4)ccc3Cl)cc2)C1 (configuration not stated) returned SARS PLP yeast 0%, AMA1 RON2 block 15% and NS1 function inh inconclusive.
`O=C(O)CCC(=O)Nc1ccc(SSc2ccc(NC(=O)CCC(=O)O)cc2)cc1` gave SARS PLP yeast 4%, AMA1 RON2 block 16% and NS1 function inh -4%.
CSC(N)=NCCC[C@H](N)C(=O)O was read as NS1 function inh 0%.
`CN(C)c1ccsc1C(=O)NNS(=O)(=O)c1ccc(Cl)cc1` gave AMA1 RON2 block 0%.
`COCCn1c(=O)[nH]c(=O)c2c1nc(-c1ccc(-c3ccc(Cl)cc3[N+](=O)[O-])o1)n2Cc1ccccc1` gave SARS PLP yeast 2%, AMA1 RON2 block -6% and NS1 function inh 21%.
`CCOc1cc(C(=O)NCCc2ccc(S(N)(=O)=O)cc2)cc(OCC)c1OCC` gave SARS PLP yeast 1%, AMA1 RON2 block 1% and NS1 function inh 3%.
Screening C/C(CCc1oc2c(Br)cc(Br)cc2c1-c1ccc(C)o1)=N\O returned SARS PLP yeast -60%, AMA1 RON2 block 3.8µM* and NS1 function inh -3%.
For CCCCc1cc(=O)oc2cc(C)cc(OCC(=O)N3CCC(C(=O)O)(c4ccccc4)CC3)c12 the results were SARS PLP yeast 1%, AMA1 RON2 block -1% and NS1 function inh 22%.
For Cc1cc(C(=O)Nc2ccc(N3CCCC3)c(Cl)c2)ccc1[N+](=O)[O-] the results were SARS PLP yeast 1%, AMA1 RON2 block 22µM* and NS1 function inh 6%.
COc1ccc(C(=O)n2cnc3ccccc32)cc1 was read as SARS PLP yeast 10%, AMA1 RON2 block -7% and NS1 function inh 2%.
Screening CN(CC(=O)Nc1c(Cl)cccc1Cl)C(=O)C1CC(=O)N(Cc2ccccc2)C1 (configuration not stated) returned SARS PLP yeast 0% and AMA1 RON2 block 42%.
Cn1cccc1/C=C1\CCc2ccccc2C1=O was read as SARS PLP yeast -19% and AMA1 RON2 block 14µM*.
Screening CCC1C/C(=C/c2ccco2)C(=O)/C(=C/c2ccco2)C1 (configuration not stated) returned SARS PLP yeast -25% and NS1 function inh 7%.
O=[N+]([O-])c1ccc(C=NN2CCCCCC2)cc1 was read as AMA1 RON2 block 25µM*.
`CCc1ccc(C(C(=O)NC2CCCC2)N(C(=O)c2csnn2)C2CC2)cc1` (configuration not stated) gave SARS PLP yeast -1%, AMA1 RON2 block -4% and NS1 function inh -3%.
For CCc1ccc2c(c1)C(c1ccncc1)=NNC(c1ccccc1)=N2 the results were SARS PLP yeast 0%, AMA1 RON2 block -8% and NS1 function inh -6%.
For COC(=O)CN1C(=S)N(c2ccc(Cl)cc2)C(=O)C1CC(=O)Nc1ccc(Cl)cc1 (configuration not stated) the results were SARS PLP yeast -4%, AMA1 RON2 block -3% and NS1 function inh -5%.
O=[N+]([O-])c1ccccc1Nc1nc(-c2cccnc2)cs1 was read as SARS PLP yeast -13%, AMA1 RON2 block inconclusive and NS1 function inh -29%.
Cc1ccc(C)c(NC(=O)NC2CCCCCCC2)c1 was read as SARS PLP yeast -4%, AMA1 RON2 block 2% and NS1 function inh -7%.
